The results in this text go back to PMC12136788.

Sequences and labels used below:
B1: chr2:205797254:205797461:+|3pUTR|ENSG00000118257|msi1|FALSE|unique (ssRNA)
RNA: GGGAGUUCUACAGUCCGACGAUCUCACCCUCCCAUGAUGCGCAGUGUUCAGAAAGCUGGUAAGUCCUAGGGAUUUCCAGAAGUAGCCUGCAGAAGAAGGUAAGUUUGAAAGCCACUCCAGGGGUCCUGAUGCUGUCAUGCUCACAACAGAGGAUUGAGCAUCA
B2: ENSG00000107863:be:win_2651|CDS|ENSG00000107863|bound_else_gene|NA|bound_elsewhere_windowed (ssRNA)
RNA: GGGAGUUCUACAGUCCGACGAUCAGGGUCUGGAUGAUUACAGAGAAGAUGCAAAAUUGUCCUUUAAGCACGUAUCUAGUCUGAAGGGAAUCAAGAUCGCAGACAGCCAAAAGUCAUCAGAAGACUCUGGGUCCAGAAAAGAUUCAACAGAGGAUUGAGCAUCA
B3: chr10:74136666:74136778:-|CDS|ENSG00000185009|unk|FALSE|unique (ssRNA)
RNA: GGGAGUUCUACAGUCCGACGAUCUUCAGAGGCUGCAAUUAAGGAUAAUGUGGUCAUAGUAUAUGAACUCUUAGAAGAAAUGUUAGACAAUGGAUUUCCACUGGCUACCGAAUCUAACAUUUUGAAAGAAUUGAUUAAACCACCCAACAGAGGAUUGAGCAUCA
B4: chr1:94529602:94529703:-|3pUTR|ENSG00000117525|msi1|total|mutant (ssRNA)
RNA: GGGAGUUCUACAGUCCGACGAUCUGGAAGGAAAUUGGGUGCAUUUCCCGGACUUUUCUAACAUAUGUCUAUAAUACCGUGUUCCGGUUCUUUUUUUUUUCAGGAAUACAUUUGGAAAUUCAAAACAAUUGGCAAACUUUGUAUCAACAGAGGAUUGAGCAUCA
B5: chr1:93888438:93888539:-|3pUTR|ENSG00000023909|msi1|FALSE|unique (ssRNA)
RNA: GGGAGUUCUACAGUCCGACGAUCAGAUAUUUUUCCUGUCAUUGAUGAGAUAUAUCAGAGUAACUGGAGUAGCUGGGAUUUACUAGUAGUGUAAAUAAAAUUCACUCUUCAAUACAUGAAUGGAAACUUAAAUUUUUUUUUAUGCAACAGAGGAUUGAGCAUCA
B6: ENSG00000100485:stop:overlap|stop_codon|ENSG00000100485|stop_codon|NA|stop_codon (ssRNA)
RNA: GGGAGUUCUACAGUCCGACGAUCAUAUAUAUACACAUAUAUAUACACACACACACACAUUUUAUGUGUCAGUUUUCAAUAUAUAGUUAACACAAAAGCUCUCAGCUUUUAAUUCAAAUAUAGGGAAUAUUUUUAACUUCACAGCAACAGAGGAUUGAGCAUCA
B7: chr12:49764829:49764866:+|3pUTR|ENSG00000139644|msi1_unk|FALSE|overlapping (ssRNA)
RNA: GGGAGUUCUACAGUCCGACGAUCACUUUUAAAGAAAAUACCUAACAGAUUUUUAAUAUAGUUAUCUCUACCACUUUCUUUUCUAGUUUCUUGAUUUUCAGCUCAGGCUGCAUUCUAACUCAUACUGUGAAGACAAAGGUGUUUCAACAGAGGAUUGAGCAUCA
B8: chr1:93888438:93888539:-|3pUTR|ENSG00000023909|msi1|total|mutant (ssRNA)
RNA: B5 RNA with U69C, A70C, U83C, A84C, U86C, A87C
B9: chr12:64147824:64147925:+|3pUTR|ENSG00000196935|unk|FALSE|unique (ssRNA)
RNA: GGGAGUUCUACAGUCCGACGAUCCAUCUCUGUGGUGUCUUUGUUCCUUUCCUUUCAUUCAUCACUACUUUCUCCUUGACAGCUAGCUUGCAUUAAAUAAUGUGAAACUUUUACCUUUAAAAUAUUUUUUUAUCUCACUUUCAUCAACAGAGGAUUGAGCAUCA
B10: chr3:125228010:125228111:-|3pUTR|ENSG00000163848|msi1|FALSE|unique (ssRNA)
RNA: GGGAGUUCUACAGUCCGACGAUCAGUUCUCUUCAUAUUUCAUAACUACAUUUCAAUAAUUCUAAACUUUCUACAUUGAUUUUUAGAUACUUAUUUUUCAAGCUUGGUUUCUCAGCUGAUCAGAUGAAUUUAUUCAACUUCAAUCAACAGAGGAUUGAGCAUCA
B11: chr5:43295829:43295944:-|CDS|ENSG00000112972|unk|FALSE|unique (ssRNA)
RNA: GGGAGUUCUACAGUCCGACGAUCAAUAUCCUAGCUUUAUUCUAAAGUCAAACUUUAAAAUUUCAUGGCUUAUAUGAAUUUCAUAGUUUCCUUGGACUUCUCUUUCAGAGGGAAAUGAUAAAGAUUUUACCUUGAAUGAUUUUGCAACAGAGGAUUGAGCAUCA
B12: chr11:58422334:58423261:-|CDS|ENSG00000172365|control|control|control (ssRNA)
RNA: GGGAGUUCUACAGUCCGACGAUCACACACUAGUGAGGUGAUUCUGGUUUUUAUGUCAAGCUUUAAUAUCUUUUUUGUUCUUCUAGUUAUCUUUAUCUCCUACUUGUUCAUAUUCAUCACCAUCUUGAAGAUGCAUUCAGCUAACAACAGAGGAUUGAGCAUCA
B13: chr3:125228010:125228111:-|3pUTR|ENSG00000163848|msi1|total|mutant (ssRNA)
RNA: B10 RNA with U83C, A84C
B14: chr1:162785649:162785750:+|3pUTR|ENSG00000162733|unk|FALSE|unique (ssRNA)
RNA: GGGAGUUCUACAGUCCGACGAUCUGAAUGUUGUUUUUUUGAAUGAACAUAAGAUAGAAACAAAAACUUCUCAUCCAGUUAACUAGAGUGAAUGUAGGGAGAAUUGUUUUGCUUGUAACAUGGAGAGUUUAUUUUCAAGUGAGGCAACAGAGGAUUGAGCAUCA
B15: chr15:77046258:77046342:-|3pUTR|ENSG00000140391|msi1_unk|FALSE|overlapping (ssRNA)
RNA: GGGAGUUCUACAGUCCGACGAUCAAAAAUAUUUACUGUAGUCCAAUAAGAUAGCAGCUGUACAAAAUGACUAAAAUAGAUUGUAGGAUCAUAUGGCGUAUAUCUUGGUUCAUCUUCAAAAUCAGAGACUGAGCUUUGAAACUACAACAGAGGAUUGAGCAUCA
B16: chr2:128192346:128192447:+|3pUTR|ENSG00000136731|msi1|FALSE|unique (ssRNA)
RNA: GGGAGUUCUACAGUCCGACGAUCAGAAAAUGAUGUUACCACUAAAAUAUUUUCUCCAAGAAGGCAUACUGUAACAGAAAAGAUAGGUAAGAUAUUUUUUUCCCAAGAAGUAAGAAUUGAUUGUGCUGAAUGUUCAAACUCUGGCAACAGAGGAUUGAGCAUCA
B17: chr16:3727831:3727932:-|CDS|ENSG00000005339|unk|FALSE|bound_elsewhere (ssRNA)
RNA: GGGAGUUCUACAGUCCGACGAUCCGUCUCACCCCAGACUGGUUCCCCCCACCCCGGACUCGCAGUCACCAUGGCCAGCUCCAUAGAUCAGGGACACUUGGGGAACCCCGAACAGAGUGCAAUGCUCCCCCAGCUGAACACCCCCAACAGAGGAUUGAGCAUCA
B18: chr16:30193532:30193793:-|CDS|ENSG00000169627|control|control|control (ssRNA)
RNA: GGGAGUUCUACAGUCCGACGAUCGCCUUAGUAAGGGCGGAAGUGAGUUUUCCAGCGGAAGUGGCUCCUGUAAGGCAGCAAGGUAGCGUGGCCGGCGCCCGAGCUGGGGUUGUGUCCCUGCUGGGCUGCCGUUCCAGCUGGACUCAACAGAGGAUUGAGCAUCA
B19: chrX:101412715:101412817:+|CDS|ENSG00000126945|unk|FALSE|unique (ssRNA)
RNA: GGGAGUUCUACAGUCCGACGAUCGGGUAUGGAGGCUAUGAUGACUAUGGUGGCUAUAAUGAUGGAUAUGGCUUUGGGUCUGAUAGAUUUGGAAGAGACCUCAAUUACUGUUUUUCAGGAAUGUCUGAUCAUAGAUACGGAGAUCAACAGAGGAUUGAGCAUCA
B20: chr11:28036422:28036524:-|CDS|ENSG00000121621|unk|FALSE|unique (ssRNA)
RNA: GGGAGUUCUACAGUCCGACGAUCCAGCUCAAUGAUUCUCUUAGCAAAGAACUUCAGCCUAUUGUAUAUACACCAGAAGACUGUAGAAAAGCUUUUCAAAAUCCGUCUACAGUAACCUUAAUGAAACCAUCAUCAUUUACUACACAACAGAGGAUUGAGCAUCA
B21: chr11:74334375:74334476:-|3pUTR|ENSG00000165434|msi1|FALSE|unique (ssRNA)
RNA: GGGAGUUCUACAGUCCGACGAUCUUUUUGUUUUAUUUUUAAAAUGUGUAAAACAUCUUUUGUUUUAUAUGCUUUUAAGAAUGUAGAUUGUAAUUUAGGAAAUGGCAUAUAUUCUGCAAAGUGGUAUAAUGUUGUAUAUAUGAACAACAGAGGAUUGAGCAUCA
B22: chr8:25429562:25429664:-|3pUTR|ENSG00000104756|unk|FALSE|unique (ssRNA)
RNA: GGGAGUUCUACAGUCCGACGAUCAGAAAAGCACUCAUUUAAUAGAUGUAGGGAAACUAGAUAUUGCUGCCUUUUGAAUGGGGUAGGGGGGUUUACCUGGUUUUAUGACCAGGCAUAGUAUCUAUUAUAUUUGCUUUUAAAUAGCAACAGAGGAUUGAGCAUCA
B23: chr9:83661418:83661519:-|3pUTR|ENSG00000135018|msi1|total|mutant (ssRNA)
RNA: GGGAGUUCUACAGUCCGACGAUCUACCGUUGGGUGACCAGAUUUUGUCCUGCAUCUGUCCAGUUUAUUUGCUUUUUAAACAUCCGCCUAUGGCCGUAAUUUAUGCCGAAUAAAAGCAUUAAAAAGAAGCAAAUCAUUUGCACUCAACAGAGGAUUGAGCAUCA
B24: chr9:83661418:83661519:-|3pUTR|ENSG00000135018|msi1|FALSE|unique (ssRNA)
RNA: B23 RNA with C26U, C27A, C83U, C84A, C93U, C94A, C105U, C106A
B25: chr5:132541444:132541810:-|three_prime_utr|ENSG00000113525|control|control|control (ssRNA)
RNA: GGGAGUUCUACAGUCCGACGAUCAAAUUGAUAUACUUUUUUCUUAUUUAACUUAACAUUCUGUAAAAUGUCUGUUAACUUAAUAGUAUUUAUGAAAUGGUUAAGAAUUUGGUAAAUUAGUAUUUAUUUAAUGUUAUGUUGUGUCAACAGAGGAUUGAGCAUCA
B26: chr6:98868534:98874277:-|three_prime_utr|ENSG00000112234|control|control|control (ssRNA)
RNA: GGGAGUUCUACAGUCCGACGAUCAUUAAAAUUAAUGUGCUUUGUUGGGGUUUAAUUUUGGGAUUGGUUUUGGGUUUUGUUUUUAGUUGUUUUAAUGGUAAGAAUUAAGACAUUUGUAGAUUUUAAAGAAAAAUAUGAAAUUGUCAACAGAGGAUUGAGCAUCA

Positions count from the first letter of the chain named. In all, about 5,800 sequences were measured (“enrichment r”: median about 0.54, highest 2% from about 16 on). The list comes from a sample in which the highest values are over-represented; it also holds similar and randomly drawn sequences.

For this assay, the target named is MSI1 full-length (mouse, UniProt Q61474 1-362). Description: nsRBNS (natural sequence RNA bind-n-seq); RBNS binding buffer (assumed for nsRBNS): 25 mM Tris pH 7.5, 150 mM KCl, 3 mM MgCl2, 0.01% Triton X-100, 500 ug/ml BSA, 20 U/ml SUPERase-In, 4 C; UNK is unkempt and MSI1 is Musashi-1; names of the RNAs are library labels; protein concentration not given here; high values mean tight binding.
Sequence of MSI1 full-length (Q61474 whole entry): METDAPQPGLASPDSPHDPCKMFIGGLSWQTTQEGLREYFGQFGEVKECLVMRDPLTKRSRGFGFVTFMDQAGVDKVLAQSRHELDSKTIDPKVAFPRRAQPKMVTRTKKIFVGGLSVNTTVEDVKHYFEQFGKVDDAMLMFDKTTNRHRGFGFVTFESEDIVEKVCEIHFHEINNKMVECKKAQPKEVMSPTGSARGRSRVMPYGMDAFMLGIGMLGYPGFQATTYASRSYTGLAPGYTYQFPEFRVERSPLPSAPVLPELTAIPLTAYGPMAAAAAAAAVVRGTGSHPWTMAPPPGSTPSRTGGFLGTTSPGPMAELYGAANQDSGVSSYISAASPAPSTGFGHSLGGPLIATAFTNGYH
In turn, B1 returned a binding signal of 0.607 enrichment R.

With B2, the binding signal was found to be 0.365 enrichment R.

As to B3, the binding signal stood at 0.651 enrichment R.

With B4, the binding signal was found to be 0.407 enrichment R.

As for B5, the binding signal was found to be 28.4 enrichment R.

Molecule B6 yielded a binding signal of 2.06 enrichment R.

In turn, B7 showed a binding signal of 3.05 enrichment R.

As for B8, the binding signal turned out to be 0.484 enrichment R.

The molecule B9 had a binding signal of 7.22 enrichment R.

In turn, B10 yielded a binding signal of 5.53 enrichment R.

With B11, the binding signal was found to be 0.654 enrichment R.

As for B12, the binding signal turned out to be 23.6 enrichment R.

With B13, the binding signal was 18.6 enrichment R.

Molecule B14 gave a binding signal of 2.65 enrichment R.

Take B15: the binding signal was 9.31 enrichment R.

As to B16, the binding signal was 0.593 enrichment R.

In turn, B17 registered a binding signal of 0.562 enrichment R.

Consider B18, for which the binding signal was 0.62 enrichment R.

For B19, the binding signal stood at 0.771 enrichment R.

Molecule B20 came in with a binding signal of 0.992 enrichment R.

In the case of B21, the binding signal worked out at 3.15 enrichment R.

Consider B22, for which the binding signal was 2.16 enrichment R.

As to B23, the binding signal worked out at 0.203 enrichment R.

Regarding B24, the binding signal was 26.4 enrichment R.

For the molecule B25, the binding signal stood at 2.88 enrichment R.

Regarding B26, the binding signal is 21.9 enrichment R.
